# Test results as given in PubChem BioAssay AID504834 (National Center for Advancing Translational Sciences (NCATS), 2011).
# The campaign covered roughly 320,000 compounds. About 22,000 (6.9%) were called active. About 27% were inconclusive and are not listed. The call rests on the fitted dose curve; in most records, active means well fitted inhibition curve with a large enough effect; inconclusive means small, poorly fitted or top-dose-only effect, or another doubt; inactive means no such curve, though single readings can be large or run the other way. What follows is part of a selection rich in actives, with near analogues and random picks from the rest.
# Assay: Primary qHTS for delayed death inhibitors of the malarial parasite plastid, 96 hour incubation
# Details: P. falciparum luciferase reporter growth; series mostly up to 28.7 µM; activity change, negative = inhibition: at the top concentration
# Procedure, shortened: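 Two parasite generations (96 h, 37 C, 5% CO2) of compound exposure in infected erythrocytes (0.05% parasitemia, 2% hematocrit). Luciferase-reporter P. falciparum; decreased luminescence indicates inhibited growth, aimed at apicoplast-acting delayed death.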
# On the % scale 0 is the no-effect control and ±100 the full control effect; potency means the concentration at half of the fitted maximal effect.
SMILES,"activity change, negative = inhibition",Potency
O=C(CN1CCN(S(=O)(=O)c2cccc(Cl)c2)CC1)N1CCCCC1,-7.81% (inactive),
O=C(NCC(=O)N1CCCC(C(F)(F)F)C1)c1ccccc1F (stereo not given),76.3% (inactive),
CCCCc1ccc(NC(=O)NCc2cccnc2)cc1,11.3% (inactive),
Cc1ccccc1NC(=O)CCNS(=O)(=O)c1ccc2[nH]c(=O)oc2c1,-22.6% (inactive),
O=C(CCCN1C(=O)/C(=C/c2ccccc2)SC1=S)Nc1ccc(O)cc1,-3.08% [at 5.75 µM] (inactive),
CN(CC(=O)Nc1ccc(F)cc1)CC(=O)Nc1ccc(Cl)c(S(=O)(=O)N2CCOCC2)c1,-1.1% (inactive),
Cc1ccc(N2C(=O)C3C4C=CC(CC4)C3C2=O)cc1Cl (stereo not given),,3.7 µM (active)
CC(Oc1ccc(Br)cc1)C(=O)NC1CCCCCC1 (stereo not given),52.7% (inactive),
Cc1cc(C(F)(F)F)nn1CC(=O)N1CCCC1,49.1% (inactive),
O=C(COC(=O)c1cc(S(=O)(=O)N2CCOCC2)ccc1Cl)NCCc1ccccc1,9.09% (inactive),
CCOc1ccc(-n2cnc3c(=O)[nH]c(N)nc32)cc1,1.24% (inactive),
O=C1CCNCCN1[C@H](CO)Cc1ccccc1,-16.3% (inactive),
CC1(C(=O)NCCc2c[nH]c3ccccc23)C=CC2(CCCCC2)N1C(=O)c1ccccc1 (stereo not given),,11.7 µM (active)
CCOc1ccc(S(=O)(=O)N2CCN=C2Cc2ccccc2)cc1C,22.5% (inactive),
Cc1csc(/N=C/N(C)C)c1C#N,26.6% (inactive),
O=C(COc1ccc(Cl)cc1)NCCS(=O)(=O)N1CCN(c2ccc(F)cc2)CC1,31.9% (inactive),
Cc1cccc(N(C)C(=O)c2cc(S(=O)(=O)N3CCCCC3)c[nH]2)c1,-0.248% (inactive),
CCCNC(=O)c1ccc(N2CCC3(CC2)CC(c2cccc(Br)c2)=NO3)c(NC(=O)c2ccco2)c1,,0.37 µM (active)
COc1ccc(CNC(=O)Cc2ccc(-c3ccccc3)cc2)cc1OC,-17.7% (inactive),
COc1cc(OC)nc(NC(=O)CCl)n1,4.17% (inactive),
COc1ccc(C2=NOC(C(=O)NCc3ccco3)C2)cc1OC (stereo not given),-4.01% (inactive),
CCOC(=O)Nc1ccc(NC(=O)OCC)cc1,41.7% (inactive),
O=C(Nc1cccnc1Cl)c1cc(-c2ccccc2O)on1,9.57% (inactive),
Cc1occc1C(=O)N1CCCc2ccccc21,,10.4 µM (active)
Oc1ccccc1-c1cc(-c2ccc(Cl)cc2)n[nH]1,-48.6% (inactive),

SMILES,"activity change, negative = inhibition",Potency
CCSc1nc2sc3c(c2c(=O)n1-c1ccc(C)cc1)CCN(C)C3,,0.928 µM (active)
CCOc1cc(/C=N/NC(=O)c2ccc(CSc3nncn3C)cc2)ccc1OCC(=O)N1CCOCC1,,11.7 µM (active)
COc1ccc(N2CCN(C(=O)C3CCN(S(=O)(=O)c4ccc(C)cc4)CC3)CC2)cc1,6.26% (inactive),
CCOc1ccc(CCNC(=O)Nc2ccccc2)cc1OCC,5.2% (inactive),
CCOc1ccc(NS(=O)(=O)c2ccc(C(=O)NCC(c3ccccc3OC)N3CCCC3)cc2)cc1 (stereo not given),,14.7 µM (active)
CSc1nnc(C2CCCN(CC(=O)Nc3ccccc3N3CCOCC3)C2)n1C(C)C (stereo not given),-0.457% (inactive),
O=C(O)c1cc(S(=O)(=O)N(Cc2ccccc2)c2cccc(C(F)(F)F)c2)ccc1Cl,-25.6% (inactive),
Cc1cccc(C)c1NC(=O)CS(=O)CC(=O)N1CCN(c2ccccc2)CC1 (stereo not given),36.4% (inactive),
CCC(C)Sc1nc(C)nc2c1c(=O)n(C)c(=O)n2C (stereo not given),,10.4 µM (active)
CC(=O)c1c(C)[nH]c(C(=O)OCC(=O)Nc2c(C)n(C)n(-c3ccccc3)c2=O)c1C,17.9% (inactive),
CCOc1ccccc1OCCCNCc1ccccc1,28.2% (inactive),
CCOc1ccc(CN2CCNC(=O)C2CC(=O)NCCCC2CCCC2)cc1 (stereo not given),,13.1 µM (active)
O=[N+]([O-])c1cc(C(F)(F)F)ccc1NCCc1ccncc1,15.8% (inactive),
COc1ccc(C(=O)CN(C(=O)c2ccc(Cl)cc2)N2C(=O)c3ccccc3C2=O)cc1,-5.05% (inactive),
O=C(O)c1ccc(NS(=O)(=O)c2ccc3c(c2)C(=O)c2cc(S(=O)(=O)Nc4ccc(C(=O)O)cc4)ccc2-3)cc1,,0.329 µM (active)
COc1ccc(NC(=O)CN(C)C(=O)c2ccc(COc3ccccc3)o2)cc1,-4.52% (inactive),
O=C(N/N=C/C=C/c1ccccc1)C1CC1(c1ccccc1)c1ccccc1 (stereo not given),,10.4 µM (active)
COc1cccc(N2CC(C(=O)NCc3n[nH]c(=O)c4ccccc34)CC2=O)c1 (stereo not given),0.0788% (inactive),
COc1cc(C(=O)Nc2ncccc2C)ccc1OCC(=O)N1CCOCC1,-9.13% (inactive),
CNC(=O)c1ccsc1NC(=O)c1ccc(S(=O)(=O)N2CCc3ccccc32)cc1,,11.7 µM (active)
CC(C)(C)n1cnnc1Sc1ccc([N+](=O)[O-])cn1,,1.65 µM (active)
COC(=O)c1c(C)[nH]c(C(=O)NCCc2ccc(S(N)(=O)=O)cc2)c1C,10.3% (inactive),
O=C(Nc1nnc(C2CC2)s1)c1cc(Cl)sc1Cl,6.36% (inactive),
CCCCn1c(N)c(N(CC(C)C)C(=O)c2cccc(S(=O)(=O)N3CC(C)OC(C)C3)c2)c(=O)[nH]c1=O (stereo not given),-20.2% (inactive),
CCn1ccnc1CN(C)C(=O)c1ccc2nc(Cc3ccc(OC)cc3)oc2c1,-22.5% (inactive),

SMILES,"activity change, negative = inhibition",Potency
O=C(CNC(=O)c1cccnc1)N/N=C/c1cc(Br)c(O)c(Br)c1,45% (inactive),
CCCc1ccc(OCCNC(=O)c2ccccc2Br)cc1,-8.4% (inactive),
Cc1cc(-c2n[nH]c(=S)n2/N=C/C(Br)=C/c2ccccc2)n[nH]1,0% (inactive),
COC(=O)C(C)n1cnc2c(nnn2-c2cccc(Cl)c2)c1=O (stereo not given),-9.8% (inactive),
O=c1c2ccccc2c(-c2ccccc2)nn1Cc1ccccc1,-15.9% (inactive),
CC1(C)CCc2nc(SCc3ccccc3)c(C#N)cc2C1,,6.57 µM (active)
OC(COc1ccc(Br)cc1)CN1CCCC1 (stereo not given),8.39% (inactive),
CCc1nnc(NC(=O)c2c(O)c3c([nH]c2=O)CCCC3)s1,60.9% (inactive),
O=C(OCC(=O)N1CCOCC1)c1ccc(N2CCOCC2)c([N+](=O)[O-])c1,0.0667% (inactive),
CC(Sc1nnc(-c2cccs2)n1C1CC1)C(=O)NCC1CCCO1 (stereo not given),24.7% (inactive),
CCn1c(-c2ccoc2C)n[nH]c1=S,-2.97% (inactive),
Nc1c(C(=O)Nc2ccc3c(c2)OCCO3)nnn1Cc1ccccc1,4.21% (inactive),
C/C=N/N(c1ccccc1)c1ccccc1,51.4% (inactive),
Cn1nc(C(F)(F)F)c(-c2ccc(F)cc2)c1NC(=O)CSCC(=O)O,4.49% (inactive),
O=C(c1ccc(F)c(S(=O)(=O)N2CCOCC2)c1)N(CCc1ccccc1)Cc1ccccc1,,2.62 µM (active)
CCC(CC)C(=O)N1CC(=O)Nc2ccc(Br)cc2C1c1ccccc1 (stereo not given),,8.28 µM (active)
CCCc1cc(C(=O)Nc2ccc(Cl)cn2)cs1,-17.8% (inactive),
COc1nnc(-c2ccc(C)c(S(=O)(=O)N(C)C)c2)c2ccccc12,0% (inactive),
COCCOC(=O)c1[nH]c2c(c1C)C(=O)CC(c1ccc(OC)cc1)C2 (stereo not given),10.5% (inactive),
COCCCNc1nc2c(-c3cccc(C)c3)nnn2c2ccc(Cl)cc12,2.68% (inactive),
O=C(N/N=C\C1CC=CCC1)c1ccc(Br)o1 (stereo not given),2.65% (inactive),
Cc1ccc(NC(=O)c2cc3ccccc3o2)cc1,15.5% (inactive),
CCc1ccc(C(=O)N2CCN(S(=O)(=O)c3sc(C(=O)O)c(C)c3C(=O)O)CC2)cc1,-17.5% (inactive),
Cc1c(Cl)cccc1NC(=O)NCc1ccc(C)n1C,8.99% (inactive),
CC1(C)C(C=C(Cl)Cl)C1C(=O)NC(O)C(=O)c1ccccc1 (stereo not given),21.7% (inactive),

SMILES,"activity change, negative = inhibition",Potency
CCn1ccnc1CN(C)C(=O)c1cc(COc2ccc(-n3cncn3)cc2)on1,14.7% (inactive),
CCCNC(=O)OC[C@H]1O[C@H](CCO/N=C/[C@@H](NS(=O)(=O)c2ccc(C)cc2)[C@H](C)/C=C/CC(=O)OC)C=C[C@@H]1Oc1ccc(OC)cc1,,7.38 µM (active)
COc1ccc(C(C)C)cc1S(=O)(=O)Nc1ncn[nH]1,8.09% (inactive),
NC(=O)c1c(NC(=O)c2ccccc2)sc2c1CCCC2,-21.8% (inactive),
CCOc1ncccc1C(=O)NCCc1ccc(OC)cc1,-2.75% (inactive),
CCCOC(=O)CC1C(=O)NCCN1Cc1ccc(F)cc1 (stereo not given),16.3% (inactive),
COc1ccccc1Oc1ccc(N2CC(C(=O)OCC(=O)c3ccc(F)cc3)CC2=O)cc1 (stereo not given),12.8% (inactive),
COc1ccc(S(=O)(=O)NC(C)C(=O)N2CCCCCC2)cc1 (stereo not given),-3.52% (inactive),
O=C(O)CCCC(=O)Nc1ccc(Oc2cccc(C(F)(F)F)c2)nc1,-3.37% (inactive),
CN(C)CCn1c2c(c(SCC(=O)NCc3ccccc3)nc1=O)CCC2,7.34% (inactive),
C/C=C/c1ccc(OCCOc2ccc(C=O)cc2OC)c(OC)c1,-8.36% (inactive),
CC(OC(=O)CCCOc1ccccc1)C(=O)Nc1ccc(Cl)cn1 (stereo not given),0.813% (inactive),
COC(=O)c1cn(CC(=O)NCc2cccs2)c2ccccc12,,13.1 µM (active)
COCCN(C(=S)Nc1ccccc1OC)C1CCN(C(C)C)CC1,-15.9% (inactive),
CCCNC(=O)N1CCC(c2ccc3c(c2)OCO3)CC1,29.2% (inactive),
Cc1ccc(NC(=O)CSc2nc(CSc3ccc(C)cc3)cc(=O)[nH]2)cc1,-16.4% (inactive),
CCn1cc(CN2CCC(C(=O)Nc3cccc(-c4cccc(Cl)c4)c3)CC2)c(C)n1,11.7% (inactive),
CCOC(=O)CNC(=O)CN1C(=O)CCSc2ccccc21,,11.7 µM (active)
O=S(=O)(NC(=S)Nc1ccccc1)c1ccc(F)cc1,25.1% (inactive),
COc1cccc(Nc2nnc(SCC(=O)N3CC(C)OC(C)C3)s2)c1 (stereo not given),34.9% (inactive),
CC1CCCCC1NC(=O)CN1CCC(O)(c2ccc3c(c2)OCO3)CC1 (stereo not given),,13.1 µM (active)
CCC1(c2ccccc2)NC(=O)N(CC(=O)Nc2ccccc2C(=O)NC2CCCC2)C1=O (stereo not given),-8.21% (inactive),
O=P(O)(CN1CCCCCC1)C1Cc2ccccc2C1,-49.8% (inactive),
CCOC(=O)c1c(NC(=O)c2cccs2)sc(C)c1C,50.7% (inactive),
COC(=O)c1ccc(NC(=O)CSc2nnc(C3CC3)n2C)cc1,14.4% (inactive),
